Consider 40 compounds from PubChem BioAssay (NCI).

This is part of a sample that, as a whole, favours compounds with a hit. Of some 83,000 tested, about 20% had one in any assay.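 A percent growth of 40 corresponds to 60% growth inhibition; 0 means no net growth; -100 means all cells died. Active threshold: below 10.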 A number with no mark means an inactive call. Calls of active or inactive are those of the source.

The assay concerns MOLT-4 leukemia. The assay can be described thus: NCI-60 one-dose screen, 48 h (100 = growth as untreated, 0 = no growth, -100 = all killed). To be noted: 10 µM unless noted. How it is done: Growth inhibition of the MOLT-4 human tumor cell line is measured as a screen for anti-cancer activity. Cells are grown in 96 well plates and exposed to the test compound for 48 hours. Compounds are tested at a single concentration, which is 10^-5 M for most compounds. The reported endpoint is percent growth (GI% or GIPRCNT), where numbers from 0 - 100% represent growth inhibition, and numbers from -100% - 0 represent cell death. For example, a value of 40 represents 60% growth inhibition. A value of 0 means no net growth occurred over the course of the experiment. A value of -40 indicates 40% of cells at the beginning of the experiment died by the end of the experiment. A value of -100 means all cells are dead at the end of the experiment.
NCI-60 Human Tumor Cell Lines Screen was performed using the standard one-dose NCI protocol, which is described in more detail at https://dtp.cancer.gov/discovery_development/nci-60/default.htm.
Compounds with GIPRCNT values below 10 were considered active. Activity score was based on GIPRCNT using the following formula: […]
Score is 0 for GIPRCNT values of 100 or above, 50 for GIPRCNT values of 0, and 100 for GIPRCNT values of -100.
In the case of `COc1cc(-c2nc3cc(Cl)c(Cl)cc3[nH]2)ccc1OCC(=O)N=Nc1c(O)[nH]c2ccccc12`, the growth was -50.7% (active).
The figure for `C=CC(COC(c1ccccc1)(c1ccccc1)c1ccccc1)N(CC)CC` (stereo not given) is 8.88% (active); for `COc1cccc(NC(=O)c2sc3nc(C)c(C(C)=O)cc3c2N)c1` it is 44.9%.
The figure for `CN1CCN(c2ccc3nc(-c4ccc(OCCCCN5CCN(CCCCN6C(=O)c7cccc8cccc(c78)C6=O)CC5)cc4)[nH]c3c2)CC1` is 52%; for `O=C1/C(=C/c2ccc(Cl)cc2)SC(=S)N1CCc1ccc(O)cc1` it is 54.3%; for `COc1ccc(C(=S)N2CCN(c3cccc(Cl)c3)CC2)cc1` it is 108%.
The figure for `C=C1C(=O)O[C@H]2[C@H]1CC/C(C=Nc1ccc(C(F)(F)F)cc1N)=C\CC[C@@]1(C)O[C@@H]21` is -3.3% (active); for `N#CN1CC[C@H](C(=O)Nc2cc3cc(C(N)=O)ccc3cn2)C1` it is -18.1% (active).
As for `COc1ccc(C2Nc3c(c(C(C)(C)C)nn3-c3ccccc3)C(=O)CS2)cc1` (stereo not given), the growth is 75.7%.
The figure for `Cc1cc(N[C@@H]2CCC[C@H](Nc3ccnc4cc(Cl)ccc34)C2)nc(N2CCCCCC2)n1` is -18.5% (active).
The figure for `O=C1c2c(O)cc(O)cc2-c2c(-c3ccc(O)cc3)oc3cc(O)cc1c23` is 1.37% (active).
The value for `COC[C@H](C)n1c(C2CCOCC2)nc2cnc3cc(-c4c(C)noc4C)c(OC)cc3c21` was 42.2%; that for `Cc1nn(-c2ccc(F)cc2)c2ncnc(Nc3ccc(NC(=O)Nc4ccc(Cl)c(C(F)(F)F)c4)cc3)c12` was 26.4%; that for `O=C(CCCCC(=O)N/N=C\c1ccccc1O)N/N=C\c1ccccc1O` was 14.6%.
`CCOc1ccc(-n2nc(C(=O)Nc3ccccc3)nc2-c2cc(OC)c(OC)c(OC)c2)cc1`: the growth is 42.9%.
The figure for `C=CC(=O)Nc1cccc(-c2nc(SC)nc(NCc3ccccc3)c2C#N)c1` is 49.1%; for `CCCSc1ccc2nc(NC(=O)OC)[nH]c2c1` it is 23.6%; for `N#Cc1c(-c2ccc(Cl)cc2)nc(NN=Cc2ccco2)nc1N1CCOCC1` it is 83%.
Turning to `CC1=C[C@H]2c3c(c(O)c(O)c4oc5c(C)cccc5c(=O)c34)[C@H](c3cc(O)c(O)c4oc5c(C)cccc5c(=O)c34)[C@H]2C(C)(C)C1`, the growth is 3.99% (active).
As for `COc1cc(CNc2oc(-c3ccccc3)c(-c3ccccc3)c2C#N)cc(CN2CCN(C)CC2)c1O`, the growth is -13.7% (active).
The value for `c1ccc(-c2c(-c3ccccc3)[n+](Cc3ccc4ccccc4c3)c(-c3ccc(-c4nc5ccccc5s4)cc3)n2Cc2ccc3ccccc3c2)cc1` was -51.9% (active).
For `Cc1cc2nc3[nH]c4ccccc4c3nc2cc1C`, the growth is 89.7%.
The value for `CC(C)(C)N1CCC1CN` (stereo not given) was 128%.
The figure for `O=C1c2ccccc2OC=C(c2ccccc2)N1CCCCNc1ccc(S(=O)(=O)Nc2ncccn2)cc1` is 85.3%; for `Cc1cc(N2CCCC2)nc(NC2CCCC(Nc3ccnc4cc(Cl)ccc34)C2)n1` (stereo not given) it is -20.8% (active); for `COc1cc(C2CC(=O)c3ccccc3N2)cc(OC)c1OC` (stereo not given) it is 97%.
`c1ccc2[nH]c(-c3ccc(Nc4nc(N5CCCC5)nc5[nH]ncc45)cc3)nc2c1`: the growth is -44.1% (active).
With `Oc1cccc(-c2nc(N3CCOCC3)c3c4c(sc3n2)CCCC4)c1`, the growth is 24%.
The figure for `COc1ccc(-c2nn(-c3ccc(Cl)cc3)cc2-c2nc3ccccc3[nH]2)cc1` is 81.8%; for `CC(C)(CCCN=C(N)Nc1ccc(Cl)cc1)c1ccc(F)cc1` it is 37.7%.
The value for `C=C1C(=O)O[C@H]2[C@H]1CC/C(COC(=O)NCCc1ccc(OC)c(OC)c1)=C\CC[C@@]1(C)O[C@@H]21` was 43.6%; that for `CC(=O)Nc1ccc(-n2c(O)c(/C=N/NC(=O)Cc3ccccc3Nc3c(Cl)cccc3Cl)sc2=S)cc1` was 94.2%.
The value for `CON1C(=O)CC[C@]2(C)[C@H]3CC[C@@H]4C([C@@]5(C)CCC(=O)O5)CC[C@@]4(C)[C@]3(C)CC[C@H]2C1(C)C` (stereo not given in full) was 90.6%; that for `CC1=CC(C)(C)Nc2ccc(Cc3ccc4c(c3)C(C)=CC(C)(C)N4)cc21` was 82.9%.
For the compound `Cc1cc(N2CCN(c3ccnc4cc(Cl)ccc34)CC2)nc(NC2CCCCC2)n1`, the growth was -14.9% (active).
The value for `COc1ccc(-c2nc3ccc(-c4nc5ccc(N6CCN(c7ccc(F)cc7)CC6)cc5[nH]4)cc3[nH]2)cc1OC` was 27.9%.
For the compound `COc1ccc(/C=C/c2nc3ccccc3nc2/C=C/c2ccc(OC)cc2)cc1`, the growth is 99.1%.
Take `COc1ccc(CN2c3ccccc3Sc3ccccc32)cc1O`: the growth is 18.4%.
The value for `COc1ccc(S(=O)(=O)N2CCN(C)CC2)cc1NC(=O)c1[nH]c(C)c2c1CCCCC2=O` was 81.4%; that for `N#CN1CCC[C@H]1C(=O)N1CCc2c(-c3[nH]nc4ncccc34)cccc21` was 7.28% (active).
